Compound activity deposited in PubChem BioAssay by Broad Institute.
Many of the other results were omitted from the sample, so hits are more common in it than they were.
ID4 binder = binders of human ID4 protein, primary screen, biochemical, small molecule microarray, single point | DNA-binding protein inhibitor ID-4 (Homo sapiens), P47928 | Flag-ID4 binding, fluorescence F/B | calls only | actives 1.2% (n = 31,000); call rule not given here;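 note: a binder raises fluorescence above local background on the spot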
Target sequence (P47928 whole entry, looked up): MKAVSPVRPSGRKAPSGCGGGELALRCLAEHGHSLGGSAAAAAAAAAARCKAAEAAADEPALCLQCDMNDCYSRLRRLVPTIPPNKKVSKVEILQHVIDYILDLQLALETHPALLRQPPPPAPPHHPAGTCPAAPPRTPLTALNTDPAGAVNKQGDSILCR
Large screens that a line does not name were inactive.

Nc1cc(N)nc(SCC(=O)Nc2cccc(Cl)c2Cl)n1	none
Cc1cc(NC(=O)CSc2nnnn2-c2ccccc2)ccc1Cl	none
CNC[C@H]1Oc2ccc(NS(=O)(=O)c3cccs3)cc2CC(=O)N([C@@H](C)CO)C[C@H]1C	none
CCOc1ccc2nc(SCC(=O)Nc3ccc([N+](=O)[O-])cc3)[nH]c2c1	none
COc1cccc(OCC(=O)Nc2cccc(-c3nnc(-c4ccccc4)o3)c2)c1	none
COc1ccc(-c2cnc3c(c2)C(=O)N([C@H](C)CO)C[C@H](C)[C@H](CN(C)Cc2ccccn2)O3)cc1	none
C[C@H](CCC(=O)O)[C@H]1CC[C@H]2[C@@H]3C(=O)C[C@@H]4CC(=O)CC[C@]4(C)[C@H]3CC(=O)[C@]12C	ID4 binder active
C[C@H]1CN([C@@H](C)CO)C(=O)c2cccc(NC(=O)c3cnccn3)c2O[C@@H]1CN(C)C(=O)Nc1ccccc1	ID4 binder active
COc1ccc(NC(=O)Nc2cccc3c2O[C@H](CN(C)S(=O)(=O)c2ccc(Cl)cc2)[C@H](C)CN([C@@H](C)CO)C3=O)cc1	ID4 binder active
COC(=O)c1c2oc(c1C(=O)OC)C(=O)N[C@@H](Cc1ccccc1)Cn1cc(nn1)CNC(=O)[C@H](Cc1ccccc1)NC(=O)N[C@@H](CO)CC2	none
CNC[C@H]1Oc2ccc(NS(=O)(=O)c3cccs3)cc2CC(=O)N([C@H](C)CO)C[C@@H]1C	ID4 binder active
COc1c(O)ccc(C(c2cn(C)c3ccccc23)c2cn(C)c3ccccc23)c1[N+](=O)[O-]	none
O=C(COc1ccc([N+](=O)[O-])cc1)Nc1ccc(Cl)c(-c2nc3ccccc3s2)c1	none
CCn1c2ccccc2c2nnc(SCC(N)=O)nc21	none
O=C(CSc1nc2cc3ccccc3cc2[nH]1)Nc1ccccc1Cl	none
Cc1cccc(NC(=O)CC(C(=O)O)N2CCOCC2)c1 (stereo unspecified)	none
O=C(CSc1nnc(-c2cccc(Cl)c2)n1-c1ccccc1)Nc1ccccc1-c1ccccc1	none
c1cc(-c2nc(-c3ccc4c(c3)OCCCO4)cs2)ccc1-c1csnn1	none
O=C(O)CNC(=O)c1ccc(S(=O)(=O)N2CCCC2)cc1	none
COc1ccc(NC(=O)CSc2nc3sc(C)c(C)c3c(=O)n2-c2ccccc2)c([N+](=O)[O-])c1	none
Cc1cccc(NC(=O)c2cc(NC(=O)C3CCCCC3C(=O)O)ccc2N2CCCCC2)c1 (stereo unspecified)	none
O=S(=O)(NC1CCN(Cc2ccc(OCCO)cc2)CC1)c1cccc2cccnc12	none
Cc1cc(NC(=O)Cn2nc([N+](=O)[O-])cc2C)ccc1Br	none
CCn1c(SCC(=O)Nc2cc(C(F)(F)F)cc(C(F)(F)F)c2)nnc1-c1ccncc1	none
CC(=O)NC(Cc1c[nH]c2cc(Cl)ccc12)C(=O)O (stereo unspecified)	none
Cc1ccc(NC(=O)C(=O)NCCc2c[nH]c3ccccc23)cc1Cl	none
Cc1cccc(C)c1NC(=O)COc1cc(O)c2c(=O)cc(-c3ccccc3)oc2c1	none
N#Cc1c(C(F)(F)F)cc(-c2cccs2)nc1SCC(O)CN1CCSCC1 (stereo unspecified)	none
O=C(NC(Cc1ccc(O)cc1)C(=O)O)c1ccccc1 (stereo unspecified)	ID4 binder active
CNC[C@@H]1Oc2ccc(NS(=O)(=O)c3ccccc3)cc2C(=O)N([C@@H](C)CO)C[C@@H]1C	none
CNC[C@H]1Oc2ccc(NS(C)(=O)=O)cc2C(=O)N([C@H](C)CO)C[C@@H]1C	ID4 binder active
C[C@@H]1CN([C@@H](C)CO)S(=O)(=O)c2ccc(C3=CCCC3)cc2O[C@@H]1CN(C)C(=O)Nc1ccc2c(c1)OCO2	none
O=C(COc1cc(Cl)c(Cl)cc1Cl)Nc1ncn[nH]1	none
C[C@H]1CCCCO[C@@H](CN(C)C(=O)C2CCCCC2)[C@@H](C)CN([C@@H](C)CO)C(=O)c2cc(NC(=O)c3ccncc3)ccc2O1	none
O=C(CC1CC1)Nc1ccc2c(c1)[C@@H]1C[C@H](CC(=O)NC3CCCC3)O[C@H](CO)[C@@H]1O2	ID4 binder active
COCCOC(=O)N1C(=O)[C@@]2(c3ccccc31)[C@H](c1ccccc1OCCO)N1[C@H](c3ccccc3)[C@H](c3ccccc3)OC(=O)[C@H]1[C@@H]2C(N)=O	ID4 binder active
COc1ccc(NC(=O)Nc2cccc3c2O[C@@H](CN(C)S(=O)(=O)c2ccc(Cl)cc2)[C@@H](C)CN([C@@H](C)CO)C3=O)cc1	none
CNC[C@@H]1Oc2ccc(NS(=O)(=O)c3cccs3)cc2CC(=O)N([C@H](C)CO)C[C@@H]1C	none
Cc1ccc(S(=O)(=O)N[C@@H]2CCCN(Cc3cccc(OCCO)c3)C2)cc1	none
COc1ccc(C)cc1S(=O)(=O)NCCO	none
CCn1nc(C)c(NC(=S)NCc2ccco2)c1C	none
Cc1nc(Oc2ccc(Cl)cc2)c(C(=O)O)c(C)c1Cl	none
CNC[C@@H]1Oc2ccc(NS(C)(=O)=O)cc2C(=O)N([C@@H](C)CO)C[C@H]1C	ID4 binder active
Cc1ccc(-c2csc3ncnc(SCC(=O)Nc4ccccc4F)c23)cc1	none
COc1ccc(CCN2C(=O)C(C)SC2c2cccnc2)cc1 (stereo unspecified)	none
COCC(=O)Nc1ccc2c(c1)[C@@H]1C[C@H](CC(=O)NC3CCCC3)O[C@@H](CO)[C@@H]1O2	none
Cc1cccc(NC(c2ccccc2[N+](=O)[O-])c2ccc3ccc(C)nc3c2O)n1 (stereo unspecified)	none
COc1cc(SC)ccc1C(=O)NCCc1c[nH]c2ccccc12	none
O=S(=O)(Nc1cccnc1)c1cccc(S(=O)(=O)c2ccc(Cl)c(Cl)c2)c1	none
O=C(Cn1ccc([N+](=O)[O-])n1)Nc1cc(F)ccc1F	none
CC(Oc1cccc(NC(=O)c2ccc(Br)cc2)c1)C(=O)c1ccccc1 (stereo unspecified)	none
C[C@@H]1CCCCO[C@H](CN(C)C(=O)c2ccncc2)[C@@H](C)CN([C@H](C)CO)C(=O)c2cc(NS(=O)(=O)c3ccccc3)ccc2O1	none
Cc1c(Cl)ccc2c(C(=O)NCCCn3cc(Br)cn3)cc(-c3ccncc3)nc12	none
Cc1ccc(C)c(NC(=O)c2ccc(OCC(=O)Nc3ccccc3C)cc2)c1	none
COC(=O)c1c2oc(c1C(=O)OC)C(=O)N(C)Cc1cn(nn1)C[C@H](Cc1ccccc1)NC(=O)N[C@H](CO)CC2	ID4 binder active
CS(=O)(=O)N(CC(=O)Nc1cc(Cl)ccc1Oc1ccccc1)c1ccccc1F	none
COc1ccc(CN(C)C[C@@H]2Oc3ccc(NC(=O)Nc4ccc(OC)cc4)cc3CC(=O)N([C@@H](C)CO)C[C@H]2C)cc1	none
COc1ccc(-c2cnc3c(c2)C(=O)N([C@H](C)CO)C[C@@H](C)[C@H](CN(C)Cc2ccccn2)O3)cc1	ID4 binder active
CCNS(=O)(=O)c1ccc(NC(=O)c2cc(-c3ccncc3)nc3c(C)c(Cl)ccc23)cc1	none
CCC(C)C(O)C(C)(O)/C=C/C1=CC2=C(Cl)C(=O)C(C)(O)C(O)C2CO1 (stereo unspecified)	none
COC(=O)c1c2oc(c1C(=O)OC)C(=O)N[C@H](Cc1ccccc1)Cn1cc(nn1)CNC(=O)[C@H](Cc1ccccc1)NC(=O)N[C@@H](CO)CC2	ID4 binder active
CCCOc1ccc(Oc2nc(NC(C)(C)C)nc(N3CCOCC3)n2)nn1	none
C[C@@H]1CN([C@H](C)CO)C(=O)c2cccc(NC(=O)c3nc4ccccc4s3)c2O[C@H]1CN(C)C(=O)Nc1cccc2ccccc12	ID4 binder active
c1ccc(-n2c(SCc3nc4ccccc4[nH]3)nnc2-c2cnccn2)cc1	none
Cn1c(SCC(=O)Nc2c(F)cc(F)cc2Br)nnc1-c1ccco1	ID4 binder active
COC(=O)CNS(=O)(=O)c1ccccc1[N+](=O)[O-]	none
COc1ccc(C(=O)CSc2nc3nc(C)cc(C)c3c(=O)[nH]2)cc1OC	none
CC(NS(=O)(=O)c1ccc(F)cc1)C(=O)Nc1ccc(Oc2ccccc2)cc1 (stereo unspecified)	none
CNC[C@H]1Oc2ccc(NS(=O)(=O)c3ccccc3)cc2C(=O)N([C@H](C)CO)C[C@H]1C	none
Cn1c(SCC(=O)Nc2c(F)cc(F)cc2Br)nnc1-c1cccnc1	none
COc1ccccc1NC(=O)Cn1cc(C(=O)C2CCCCC2)c2ccccc21	none
